This passage reports inhibition results from ChEMBL document CHEMBL3433997, “St. Jude Leishmania screening dataset” (2016).

Each structure is given as a SMILES string.

For this assay, the target named is Glucose transporter (Leishmania mexicana) (UniProt O61059). As to the kind of experiment: ST_JUDE_LEISH: Cytotoxicity at 2uM final concentration against transgenic Leishmania Mexicana promastigotes LmGT2 that are glucose transport deficient and complemented with the L. Mexicana glucose transporter 2. Activity is measured by DNA content using SYBR green in vitro. In kind it is functional.
For orientation: inhibition means the drop in the measured response relative to a control, in per cent. As to `CC(CN1CCN(C)CC1)C(=O)Nc1ccc(-c2csc(-c3nc4ccccc4[nH]3)c2)cc1` (stereo not given), the inhibition came to 5.51%.
For `O=C(CCc1c[nH]cn1)Nc1cccc(-c2cccc(-c3nc4cc(C(F)(F)F)ccc4[nH]3)c2)c1`, the inhibition was 0.79%.
With `c1cncc(Oc2ccc(Nc3ccnc4cc(-c5cccc(CNCCN6CCOCC6)c5)ccc34)cc2)c1`, the inhibition worked out at 1.1%.
In the case of `NC1CCN(Cc2ccc(-c3cccc(-c4nc5cc(F)ccc5[nH]4)c3)cc2)C1` (stereo not given), the inhibition came to 12.8%.
Turning to `Cc1cc(-c2cccc(CNC3CCN(C)CC3)c2)ccc1S(=O)(=O)NCCc1ccccn1`, the inhibition was found to be 0.73%.
`COc1cc2nc(N3CCN(C(=O)c4ccc(N(C(=O)OC(C)(C)C)C(=O)OC(C)(C)C)cc4)CC3)nc(N)c2cc1OC`: the inhibition was 0.52%.
Regarding `CC(C)(C)c1ccc(OCCCON2C(=N)N=C(N)NC2(C)C)c(C(C)(C)C)c1`, the inhibition was 1.14%.
Regarding `COc1ccccc1NC(=O)Nc1ccc(-c2ccc(-c3nc4cc(C(F)(F)F)ccc4[nH]3)cc2)cc1`, the inhibition was 2.26%.
With `COc1ccc(-c2cccc(CNC3CCN(C)CC3)c2)cc1S(=O)(=O)NCc1ccccc1` the figure was 4.42%.
For the compound `O=C(NCCc1ccc(Cl)c(Cl)c1)[C@@H]1CCCN1C(=O)c1ccc(O)c(-c2ccc(Cl)c(Cl)c2)c1`, the inhibition was -1.51%.
With `O=C(Nc1ccc(OC2CCN(Cc3ccc(F)cc3)CC2)c(Cl)c1)c1ccsc1` the figure was 1.51%; with `CCCN(CCC)S(=O)(=O)c1ccc(C(=O)Nc2nc3ccc(-c4cc(=O)[nH]c(Nc5ccccc5Cl)n4)cc3[nH]2)cc1`, 4.26%.
As for `COc1ccccc1CCNC(=O)c1cc(Br)cc(N2CCN(c3ccncc3)CC2)c1`, the inhibition turned out to be 0.04%.
Turning to `COc1ccc(-c2ccc(NC(=O)c3cccc(C#N)c3)cc2)cc1CN1CCCC(C(N)=O)C1` (stereo not given), the inhibition was 5.2%.
To `COc1ccc(N(C)Cc2cnc3nc(N)nc(N)c3n2)cc1` belongs 2.61%; to `O=C(Nc1ccc(-c2nc3ccccc3[nH]2)cc1)C1CCN(Cc2ccccc2)CC1`, 12.6%.
Regarding `Cc1nc(-c2ccc(C(F)(F)F)cn2)sc1C(=O)N1CCc2cc3nccc(N4CCN5CCC[C@H]5C4)c3cc21`, the inhibition came out at 0.8%.
With `CCN(CC)CCN(Cc1ccc(-c2ccc(C(F)(F)F)cc2)cc1)C(=O)Cn1nc(-c2ccc(C(F)(F)F)cc2)ccc1=O` the figure was 2.83%; with `Cc1n[nH]c2cc(Nc3ccnc(Nc4ccc(CN5CCOCC5)cc4)n3)ccc12`, 14.2%.
With `Cc1cccc2nc(-c3ccc(-c4ccc(CNCC(C)C)cc4)cc3)[nH]c12` the figure was 8.18%; with `Cn1cncc1-c1ccc2c(-c3ccsc3)cnc(N)c2c1`, 6.81%.
Consider `O=C(Nc1cccc(-c2cccc(-c3nc4ccccc4[nH]3)c2)c1)c1csnn1`, for which the inhibition came to 1.92%.
`O=C(N[C@H]1CCN(CCc2ccc(O[C@H]3CCNC3)c(F)c2)C1)c1ccc(Cl)c(Cl)c1`: the inhibition turned out to be 9.34%.
For `Nc1ncc(Cc2ccc3c(ccc4ccccc43)c2)c(N)n1`, the inhibition amounted to 11.9%.
Consider `O=c1cc(NCC2(CNCc3cn(Cc4ccccc4)c4ccccc34)CCCCC2)[nH]c2ccccc12`, for which the inhibition stood at 5.44%.
In the case of `Cc1cc(NC(=O)[C@H](CC2CCCCC2)Nc2ccc(C#N)c3ccccc23)ccc1F`, the inhibition was 1.62%.
With `Fc1cccc(COc2ccc(Nc3ncnc4sc(C#C[C@H]5CC[C@H](CN6CCOCC6)N5)cc34)cc2Cl)c1`, the inhibition is -0.26%.
`CC(C)CC(C)NC(=O)C1Cc2c([nH]c3cc(Cl)ccc23)C2(CCN(CCc3ccccc3)CC2)N1` (stereo not given): the inhibition was 4.34%.
As to `COc1ccc2nccc([C@@H](O)CN3CCC(NC(=O)/C=C/c4cc(F)cc(Br)c4)CC3)c2c1`, the inhibition is -0.22%.
With `CCN(CC)CCNC(=O)c1ccc(NC(=O)c2cc(-c3ccncc3)nc3ccccc23)cc1`, the inhibition is -1.61%.
Consider `Fc1ccc2[nH]c(-c3ccc(-c4ccc(CN5CCC(CCN6CCCCC6)CC5)cc4)cc3)nc2c1`, for which the inhibition amounted to 3.31%.
Regarding `CCOC(=O)c1c(SCc2cccc(F)c2F)[nH]c2ccccc2c1=O`, the inhibition was 1.97%.
For `CCCCOC(=O)[C@H](CCC)NC(=O)c1ccc(NS(=O)(=O)c2ccc3nc(N)[nH]c(=O)c3c2)cc1`, the inhibition turned out to be 0.77%.
For the compound `CCCNC(=O)C1CCN(C(c2ccccc2)c2ccc(Cl)c(Cl)c2)CC1` (stereo not given), the inhibition was 3%.
`CC(C)CCNCC(O)Cn1c2ccc(Cl)cc2c2cc(Cl)ccc21` (stereo not given): the inhibition was determined as 0.33%.
`Cc1cc(N(C)C2CCN(C)C2)nc(Nc2ccc(Cl)cc2)n1` (stereo not given): the inhibition is 4.14%.
With `CN1CCC(N2CCN(CCOc3cc(NC(=O)/C=C/c4ccccc4Cl)ccc3Br)CC2)CC1` the figure was -1.82%; with `CCCCCCCN1CCC(CCNc2ccnc3ccc(OC)cc23)CC1`, 0.79%.
For `COc1ccc(CCN(Cc2cccs2)C(=O)c2cc3sccc3n2C)cc1OC`, the inhibition was found to be 0.18%.
Consider `CN1CCC(N(Cc2ccc(-c3ccc(C(F)(F)F)cc3)cc2)C(=O)Cn2c(SCc3cccc(F)c3F)cc(=O)c3c2CCC3)CC1`, for which the inhibition turned out to be 1.56%.
